Our source for the ΔTm values is ChEMBL document CHEMBL5308504, “Tm Shift (DSF) assay results for EUbOPEN Chemogenomics Library” (2023).

Details in all cases: Compound concentration 20.0 uM, Protein concentration 2.0 uM, Result type QC Liability
Experiment [1] deals with Tyrosine-protein kinase ABL1 (Homo sapiens) (UniProt P00519).
In experiment [2] the target is Cyclin-dependent kinase 2 (Homo sapiens) (UniProt P24941).
Experiment [3] concerns the target Casein kinase I isoform delta (Homo sapiens) (UniProt P48730).
Experiment [4] concerns the target Glycogen synthase kinase-3 beta (Homo sapiens) (UniProt P49841).
For experiment [5], the target named is Mitogen-activated protein kinase 1 (Homo sapiens) (UniProt P28482).
In experiment [6] the target is T1, Aurora kinase A (Homo sapiens) (UniProt O14965).
T1 sequence (whole entry): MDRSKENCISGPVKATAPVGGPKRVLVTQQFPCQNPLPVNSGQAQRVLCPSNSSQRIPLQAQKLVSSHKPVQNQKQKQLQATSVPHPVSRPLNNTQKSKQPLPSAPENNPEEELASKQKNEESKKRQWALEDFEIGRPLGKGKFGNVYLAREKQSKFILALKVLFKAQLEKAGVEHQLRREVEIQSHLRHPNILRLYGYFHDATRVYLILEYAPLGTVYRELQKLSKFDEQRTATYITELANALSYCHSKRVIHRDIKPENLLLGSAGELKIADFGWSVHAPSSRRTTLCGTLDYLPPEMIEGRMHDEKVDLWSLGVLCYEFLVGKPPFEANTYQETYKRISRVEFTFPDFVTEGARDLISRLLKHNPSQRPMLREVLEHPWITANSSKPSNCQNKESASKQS

Each structure is given as a SMILES string. Where “and” joins values, the source holds several entries; their conditions need not be identical. Equal values may be shown once.

Tyrosine-protein kinase ABL1 (Homo sapiens), sequence (P00519 whole entry): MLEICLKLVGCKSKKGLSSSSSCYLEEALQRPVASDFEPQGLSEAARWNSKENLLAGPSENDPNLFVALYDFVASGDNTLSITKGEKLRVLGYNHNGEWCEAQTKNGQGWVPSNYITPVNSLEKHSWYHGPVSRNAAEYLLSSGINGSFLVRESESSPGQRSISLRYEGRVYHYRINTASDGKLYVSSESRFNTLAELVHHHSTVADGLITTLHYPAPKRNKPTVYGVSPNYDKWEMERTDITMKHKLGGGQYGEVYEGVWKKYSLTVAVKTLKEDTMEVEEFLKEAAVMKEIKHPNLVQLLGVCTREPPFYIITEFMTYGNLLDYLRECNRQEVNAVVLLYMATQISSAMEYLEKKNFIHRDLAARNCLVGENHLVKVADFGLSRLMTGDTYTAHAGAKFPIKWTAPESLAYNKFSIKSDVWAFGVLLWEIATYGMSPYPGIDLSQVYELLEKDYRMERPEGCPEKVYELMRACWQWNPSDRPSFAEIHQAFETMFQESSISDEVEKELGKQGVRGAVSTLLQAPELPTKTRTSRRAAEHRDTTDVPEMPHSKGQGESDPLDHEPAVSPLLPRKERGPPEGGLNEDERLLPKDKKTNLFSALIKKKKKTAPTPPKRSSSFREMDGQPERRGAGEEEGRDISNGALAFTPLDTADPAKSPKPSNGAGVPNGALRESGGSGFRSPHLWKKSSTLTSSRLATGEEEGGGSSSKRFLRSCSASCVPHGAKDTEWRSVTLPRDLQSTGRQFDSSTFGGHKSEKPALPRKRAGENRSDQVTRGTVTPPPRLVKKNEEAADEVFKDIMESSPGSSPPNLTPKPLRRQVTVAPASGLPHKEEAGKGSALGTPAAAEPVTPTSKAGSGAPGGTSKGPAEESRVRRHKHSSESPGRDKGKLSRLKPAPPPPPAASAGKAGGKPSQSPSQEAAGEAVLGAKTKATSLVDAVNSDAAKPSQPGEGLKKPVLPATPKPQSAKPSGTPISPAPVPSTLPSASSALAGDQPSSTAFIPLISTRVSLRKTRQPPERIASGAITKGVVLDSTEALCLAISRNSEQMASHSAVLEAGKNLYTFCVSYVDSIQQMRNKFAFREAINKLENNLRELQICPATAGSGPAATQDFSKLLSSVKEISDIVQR
Mitogen-activated protein kinase 1 (Homo sapiens), sequence (P28482 whole entry): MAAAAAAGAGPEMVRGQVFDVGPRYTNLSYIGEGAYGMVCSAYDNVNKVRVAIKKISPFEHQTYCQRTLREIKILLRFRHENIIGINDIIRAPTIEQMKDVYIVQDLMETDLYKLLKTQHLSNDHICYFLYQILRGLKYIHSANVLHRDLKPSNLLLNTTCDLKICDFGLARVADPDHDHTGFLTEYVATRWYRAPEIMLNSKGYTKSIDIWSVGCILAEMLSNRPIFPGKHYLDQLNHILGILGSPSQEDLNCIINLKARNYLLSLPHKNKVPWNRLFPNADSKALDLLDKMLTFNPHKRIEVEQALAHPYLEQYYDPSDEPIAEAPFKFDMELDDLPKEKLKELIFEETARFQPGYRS
Glycogen synthase kinase-3 beta (Homo sapiens), sequence (P49841 whole entry, looked up): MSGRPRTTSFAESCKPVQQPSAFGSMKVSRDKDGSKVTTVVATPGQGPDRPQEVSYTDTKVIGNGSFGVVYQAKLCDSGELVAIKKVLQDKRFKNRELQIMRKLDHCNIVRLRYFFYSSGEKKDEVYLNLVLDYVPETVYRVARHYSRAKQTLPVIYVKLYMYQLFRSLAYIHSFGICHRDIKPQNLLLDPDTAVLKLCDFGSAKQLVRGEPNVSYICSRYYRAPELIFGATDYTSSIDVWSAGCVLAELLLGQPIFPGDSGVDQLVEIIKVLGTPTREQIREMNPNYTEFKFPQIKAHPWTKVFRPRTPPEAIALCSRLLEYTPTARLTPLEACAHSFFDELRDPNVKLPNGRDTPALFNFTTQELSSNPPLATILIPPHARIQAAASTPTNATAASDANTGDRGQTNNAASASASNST
Casein kinase I isoform delta (Homo sapiens), sequence (P48730 whole entry, looked up, canonical isoform): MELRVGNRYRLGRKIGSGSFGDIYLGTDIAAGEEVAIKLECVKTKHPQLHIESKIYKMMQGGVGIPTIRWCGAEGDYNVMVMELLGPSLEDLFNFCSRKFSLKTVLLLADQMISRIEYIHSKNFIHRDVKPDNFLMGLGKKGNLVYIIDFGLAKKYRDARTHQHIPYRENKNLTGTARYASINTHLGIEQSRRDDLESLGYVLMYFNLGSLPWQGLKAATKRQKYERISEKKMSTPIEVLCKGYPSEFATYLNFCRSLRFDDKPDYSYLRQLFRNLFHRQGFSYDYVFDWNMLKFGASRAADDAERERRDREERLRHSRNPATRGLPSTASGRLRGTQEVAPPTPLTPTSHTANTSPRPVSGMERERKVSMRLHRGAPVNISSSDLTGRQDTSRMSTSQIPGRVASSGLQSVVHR

Regarding `Cc1ccc2c(NS(=O)(=O)c3ccccc3Cl)cccc2c1Oc1ncccc1-c1ccnc(N[C@H]2CCCNC2)n1`, the ΔTm in experiment [1] is 1.79 °C; in experiment [2] it was 0.86 °C; in experiment [3], 0.45 °C; in experiment [4], -0.76 °C; in experiment [5] it was -1.3 °C; in experiment [6], 1.28 °C.

In the case of `N#Cc1ccc(C#CC[C@@H](C#N)NC(=O)[C@@H]2CCCCN2)cc1F`, the ΔTm in experiment [1] is -0.78 °C; in experiment [2] it was 0.23 °C; in experiment [3] it was 0.14 °C; in experiment [4], -0.69 °C; in experiment [5], 0.24 °C; in experiment [6] it was -0.05 °C.

Regarding `O=C(O)c1cc(-c2ccccc2)ccc1O`, the ΔTm in experiment [1] is 0.56 °C; in experiment [2], 0.7 °C; in experiment [3], 0.85 °C; in experiment [4], -0.32 °C; in experiment [5], 0.04 °C; in experiment [6] it was 0.05 °C.

`CCN1C(=O)c2cc(C)ccc2N(C)c2ncccc21`: the ΔTm in experiment [1] was -0.36 °C; in experiment [2], 0.32 °C; in experiment [3], 0.14 °C; in experiment [4], -0.36 °C; in experiment [5], 0.23 °C; in experiment [6], 0.08 °C.

On to `CN(C)CCCN1c2ccccc2Sc2ccc(Cl)cc21`, for which the ΔTm in experiment [1] was 0.03 °C; in experiment [2], 0.8 °C; in experiment [3], 0.05 °C; in experiment [4], -0.47 °C; in experiment [5], 0.34 °C; in experiment [6], -0.47 °C.

For the molecule `COc1cc(C)c(S(=O)(=O)N(C)CCOCC(=O)N(C)[C@H]2CCC[C@@H](N3CCN(C)CC3)C2)c(C)c1`, the ΔTm in experiment [1] is -0.63 °C; in experiment [2], 0.33 °C; in experiment [3] it was 0.16 °C; in experiment [4], -0.91 °C; in experiment [5], -0.21 °C; in experiment [6], -0.27 °C.

In the case of `CC(=O)Nc1nc(C)c(S(=O)(=O)Nc2ccc(C(O)(C(F)(F)F)C(F)(F)F)cc2)s1`, the ΔTm came out at 0.65 °C in experiment [1]; 0.74 °C in experiment [2]; 0.36 °C in experiment [3]; 0.5 °C in experiment [4]; 0.18 °C in experiment [5]; 1.27 °C in experiment [6].

For the molecule `COc1cc(Cl)c(C(=O)N[C@@H](CN[C@H]2CC[C@@H](N)CC2)Cc2ccc(C#N)cc2)cc1-c1ccc(CN[C@H](C)c2ccc(C)cc2)o1`, the ΔTm in experiment [1] is 0.33 °C; in experiment [2], 0.42 °C; in experiment [3] it was -0.07 °C; in experiment [4] it was -0.81 °C; in experiment [5] it was 0.33 °C; in experiment [6] it was 0.07 °C.

Turning to `CN1CCN(c2ccc(-n3cc(-c4ccncc4OCC4CCNCC4)cn3)cc2)CC1`, the ΔTm is 1.5 °C in experiment [1]; 1.21 °C in experiment [2]; 1.48 °C in experiment [3]; -0.06 °C in experiment [4]; 0.53 °C in experiment [5]; -0.52 °C in experiment [6].

In the case of `Cc1cc(NC(=O)c2cccc(NC(=O)/C=C/CN(C)C)c2)ccc1Nc1nccc(-c2cccnc2)n1`, the ΔTm in experiment [1] is 3.79 °C; in experiment [2], 1.64 °C; in experiment [3], 4.02 °C; in experiment [4], 6.68 °C; in experiment [5], 1.52 °C; in experiment [6], 5.38 °C.

In the case of `CCN(C(=O)CO)[C@H]1CN(/C(=N\C#N)Nc2cccc(OC(F)F)c2)N=C1c1ccc(Cl)c(Cl)c1`, the ΔTm is 0.46 °C in experiment [1]; 0.22 °C in experiment [2]; 0.23 °C in experiment [3]; 2.8 °C in experiment [4]; -0.24 °C in experiment [5]; 0.87 °C in experiment [6].

With `Cn1ncc(NC(=O)c2nc(-c3c(F)cccc3F)sc2N)c1N1CC[C@@H](N)[C@H](F)CC1`, the ΔTm came to 0.6 °C in experiment [1]; 1.59 °C in experiment [2]; 0.57 °C in experiment [3]; 12.4 °C in experiment [4]; 0.32 °C in experiment [5]; 0.87 °C in experiment [6].

In the case of `Cc1csc(-c2nnc(Nc3ccc(Oc4ncccc4-c4ccnc(N)n4)cc3)c3ccccc23)c1`, the ΔTm in experiment [1] is 7.01 °C; in experiment [2] it was 0.42 °C; in experiment [3], 0.58 °C; in experiment [4], -4.11 °C; in experiment [5] it was 4.87 °C; in experiment [6] it was 13.8 °C.

On to `CCOC(=O)Nc1ccc2c(c1)N(C(=O)CN(CC)CC)c1ccccc1CC2`, for which the ΔTm in experiment [1] is 0.17 °C; in experiment [2], 0.57 °C; in experiment [3], 0.58 °C; in experiment [4], -0.12 °C; in experiment [5], 0.19 °C; in experiment [6], -1.06 °C.

Regarding `COc1ccccc1N1CCN(c2ncnc3c2cnn3-c2ccccc2)CC1`, the ΔTm was 0.32 °C in experiment [1]; -0.17 °C in experiment [2]; 0.84 °C in experiment [3]; -0.28 °C in experiment [4]; -0.07 °C in experiment [5]; -0.16 °C in experiment [6].

For the molecule `O=C(Cc1ccccc1)Nc1nnc(N2CC[C@@H]3[C@H]2CN3c2cccnn2)s1`, the ΔTm in experiment [1] was 0.18 °C; in experiment [2] it was 0.43 °C; in experiment [3], -0.16 °C; in experiment [4], -0.46 °C; in experiment [5] it was 0.3 °C; in experiment [6], -0.66 °C.

As for `O=C1Nc2ccc(C(=O)c3ccco3)cc2C1=Cc1cc(Cl)c(O)c(Cl)c1`, the ΔTm in experiment [1] was 4.46 °C; in experiment [2], 0.67 °C; in experiment [3], 3.71 °C; in experiment [4], 5.93 °C; in experiment [5], 0.54 °C; in experiment [6], 5.03 °C.

Regarding `CCn1c(CNC(=O)c2ncc(C)nc2N)[n+](CC)c2ccc(C(=O)N(C)CCN(C)C)cc21`, the ΔTm in experiment [1] is 0.1 °C; in experiment [2] it was 0.39 °C; in experiment [3], 0.2 °C; in experiment [4], -0.02 °C; in experiment [5], 0.08 °C; in experiment [6] it was -0.29 °C.

In the case of `O=C(CCSCc1ccco1)NNC(=O)N1Cc2ccccc2Oc2ccc(Cl)cc21`, the ΔTm in experiment [1] is 0.44 °C; in experiment [2] it was 0.06 °C; in experiment [3], -8.4 °C; in experiment [4], -9.34 °C; in experiment [5] it was 0.1 °C; in experiment [6], 1.12 °C.

Consider `CC(C)(C)NC(=O)c1cncn1C1CCN(c2ccc(-c3nnc(C(F)(F)F)o3)cn2)CC1`, for which the ΔTm in experiment [1] is 1.4 °C; in experiment [2], 0.97 °C; in experiment [3], 0.21 °C; in experiment [4], -0.09 °C; in experiment [5] it was 0.18 °C; in experiment [6], 0.23 °C.

For `N#Cc1ccc(COc2ccc(Br)cc2CNCCO)cn1`, the ΔTm is 0.3 °C in experiment [1]; 0.22 °C in experiment [2]; 0.13 °C in experiment [3]; -0.56 °C in experiment [4]; 0.45 °C in experiment [5]; -1 °C in experiment [6].

Regarding `CSc1ccc(C(=O)/C=C/c2cc(C)c(OC(C)(C)C(=O)O)c(C)c2)cc1`, the ΔTm in experiment [1] came to 1.1 °C; in experiment [2], 0.59 °C; in experiment [3], 0.61 °C; in experiment [4], 0.69 °C; in experiment [5], 0.07 °C; in experiment [6], 4.96 °C.

On to `CC[C@H](CC(=O)O)n1c(=O)c2ncccc2n(Cc2cn(C)c3cc(C)cc(C)c23)c1=O`, for which the ΔTm in experiment [1] was -0.39 °C and 0.26 °C; in experiment [2], 0.68 °C and 0.96 °C; in experiment [3] it was 0.28 °C and -0.08 °C; in experiment [4], -0.11 °C and -0.78 °C; in experiment [5] it was 0.08 °C and 0.23 °C; in experiment [6], -0.13 °C and 0.01 °C.

Turning to `CN(C1CCc2c(c3ccccc3n2CC(=O)O)C1)S(=O)(=O)c1ccc(F)cc1` (stereo unspecified), the ΔTm is 0.59 °C in experiment [1]; 0.46 °C in experiment [2]; -0.23 °C in experiment [3]; 0 °C in experiment [4]; -0.11 °C in experiment [5]; 0.35 °C in experiment [6].

As for `CNC(=O)c1ccc2c(c1)ncn2-c1ccc(CC(=O)OC(C)(C)C)cc1`, the ΔTm in experiment [1] was 4.4 °C; in experiment [2], 0.07 °C; in experiment [3] it was -0.01 °C; in experiment [4], -0.5 °C; in experiment [5], 0.2 °C; in experiment [6], 0.99 °C.

For `CC(C)(C)c1cc(NC(=O)c2csc(Nc3ccc(Cl)cc3)n2)no1`, the ΔTm in experiment [1] is -0.19 °C; in experiment [2], 0.91 °C; in experiment [3], 1.05 °C; in experiment [4] it was -2.8 °C; in experiment [5], -3.27 °C; in experiment [6] it was 1.67 °C.
